Source: PubChem BioAssay
Most compounds without a hit are left out; they make up all but 2.4% or so of the library.
Pf gamet viab: kills late stage P. falciparum gametocytes | P. falciparum stage V gametocytes, ATP luminescence, 24 h | inhibition, % at 10.9 µM | 150,000 tested, 0.065% active;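 active = inhibition above the mean plus 3 SD of compounds within the control limits, set per campaign, cut at about 38% in these data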
MEKK2 mut-MEK5: signal of MEK5 binding to mutant human MEKK2 PB1 domain; 290,000 tested, 0.35% active; bead flow cytometry, Alexa488-MEK5 binding to MEKK2 mutant; percent response, % at 10 µM; AID 1530; in the data active = percent response above about 24%, passing the limit was not always enough
MEKK3 PB1 HTS: modulators (inhibitors or enhancers) of MEK5 binding to human MEKK3 PB1 domain | Q99759 | bead-based flow cytometry, Alexa488-MEK5 binding to MEKK3; actives lie on both sides; 0 = blocked by unlabeled MEK5, 100 = vehicle | binding response (% of control), % at 10 µM | 290,000 tested, 1.4% active | AID 1529;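 active = binding response more than 3 SD above or below the average of its plate-row segment, actives on both sides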;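 note: Alexa488 bead fluorescence after subtracting the streptavidin-only scavenger bead signal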
Target sequence (Q99759 whole entry, looked up, the tested form may be a part): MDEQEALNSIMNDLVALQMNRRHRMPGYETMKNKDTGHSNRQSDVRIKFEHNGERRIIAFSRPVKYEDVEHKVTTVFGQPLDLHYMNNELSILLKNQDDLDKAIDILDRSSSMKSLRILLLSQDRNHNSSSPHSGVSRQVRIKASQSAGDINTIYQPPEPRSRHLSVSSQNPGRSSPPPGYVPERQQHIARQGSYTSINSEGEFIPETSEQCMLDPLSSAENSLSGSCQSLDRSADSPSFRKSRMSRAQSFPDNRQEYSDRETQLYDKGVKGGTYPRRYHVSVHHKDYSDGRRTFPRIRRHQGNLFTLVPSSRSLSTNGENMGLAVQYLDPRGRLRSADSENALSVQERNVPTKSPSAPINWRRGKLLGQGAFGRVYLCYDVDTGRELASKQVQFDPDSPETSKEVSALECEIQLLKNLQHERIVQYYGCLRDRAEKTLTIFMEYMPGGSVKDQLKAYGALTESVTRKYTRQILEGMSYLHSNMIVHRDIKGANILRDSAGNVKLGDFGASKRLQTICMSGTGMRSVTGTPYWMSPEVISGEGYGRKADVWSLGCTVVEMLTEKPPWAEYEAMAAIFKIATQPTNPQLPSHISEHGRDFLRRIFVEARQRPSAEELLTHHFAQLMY
MEKK2 WT-MEK5: raises or lowers MEK5 binding to wildtype human MEKK2 PB1 domain; Q9Y2U5; bead flow cytometry, Alexa488-MEK5 binding to MEKK2 WT; actives lie on both sides; binding response (% of control), % at 10 µM; 290,000 tested, 1.1% active; AID 1531; in the data active = binding response below about 67% or above about 130%
Arbovirus anti: blocks arbovirus infection; 200,000 tested, 0.37% active; inhibition, % at 10 µM; arbovirus infection cell-based antiviral screen; AID 1251; in the data active = inhibition above about 30%
MEKK2wt confirm: raises or lowers MEK5 binding to wildtype human MEKK2, retest. bead flow cytometry, Alexa488-MEK5 binding to MEKK2 WT; actives lie on both sides. binding response (% of control), % at 10 µM. 5,900 tested, 2.4% active. shares compounds with MEKK3 PB1 HTS; in the data active = binding response below about 16% or above about 210%; inactive = in between
MEKK2mut-MEK5: signal of MEK5 binding to mutant human MEKK2, retest. AID 1893. shares compounds with MEKK3 PB1 HTS. percent response, % at 10 µM. bead flow cytometry, Alexa488-MEK5 binding to MEKK2 mutant. 5,900 tested, 2% active; in the data active = percent response mostly above about 71%, no sharp cut-off; inactive = mostly below about 38%;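 note: higher means compound restores mutant binding toward wildtype level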
MEKK3-MEK5 inh: MEKK3-MEK5 PB1 inhibition, single concentration confirmation | shares compounds with MEKK3 PB1 HTS | bead flow cytometry, Alexa488-MEK5 binding to MEKK3; stronger effect = lower value | binding response (% of control), % at 10 µM | 5,900 tested, 1.8% active;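 active = binding response below 72% of control, or above a set upper limit, though filed actives all read lower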
Hits are given with their value; . = inactive; / = no result given; [ ] = another dose, or the depositor's remark.

SMILES	Pf gamet viab	MEKK2 mut-MEK5	MEKK3 PB1 HTS	MEKK2 WT-MEK5	Arbovirus anti	MEKK2wt confirm	MEKK2mut-MEK5	MEKK3-MEK5 inh
Cc1cc(C)c2sc(N(CCCN(C)C)C(=O)c3ccc(Br)s3)nc2c1	.	.	.	189	.	.	.	.
CCc1ccccc1Nc1cc(C(=O)NCc2ccccn2)c2ccccc2n1	.	.	131	.	.	.	.	.
CCOC(=O)C1=C(C)C(c2cccc(Oc3ccccc3)c2)NC(=S)N1 (centres undefined)	.	.	.	.	.	/	/	/
CCOc1ccccc1NC(=O)CCS(=O)(=O)c1ccc(Br)cc1	/	.	81[inhibitor]	.	/	.	.	.
Fc1ccc(/C=C\c2nccc3c2[nH]c2ccccc23)cc1	.	.	.	195.0	.	.	.	.
O=C(O)CNS(=O)(=O)/C=C/c1ccccc1	.	.	.	.	.	/	/	/
COc1ccc(C2NC(=O)NC(C)=C2C(=O)OCC2CCCCC2)cc1OC (centres undefined)	/	.	.	.	/	/	/	/
Cc1ccc(-c2nc(NCCN3CCOCC3)c3ccccc3n2)cc1	/	.	72[inhibitor]	.	.	.	.	.
O=C(CSc1nnc(COc2ccccc2)o1)NCCc1ccccc1	.	.	.	.	.	/	/	/
COc1cc2c(cc1Cl)/C(=C\CCN(C)C)c1ccccc1S2	/	.	.	.	.	/	/	/
COc1ccc(C(=O)CCN2CCN(c3ccccc3OC)CC2)cc1	.	.	.	.	.	/	/	/
O=C(CSc1nc2ccccc2s1)N1N=C(c2cccs2)CC1c1ccc(F)cc1 (centres undefined)	/	.	73[inhibitor]	.	.	.	.	.
O=[N+]([O-])c1ccc(/C=N/Nc2ccc3ccccc3c2)o1	.	.	.	2.0[inhibitor]	.	.	.	.
CC[n+]1c(/C=C/C=C/N(C(C)=O)c2ccccc2)sc2ccccc21	/	.	2.0[inhibitor]	/	.	13[inhibitor]	.	.
O=C(Nc1cccc(-c2csc(Nc3ccc(Cl)cc3)n2)c1)c1ccccc1	/	.	.	.	/	/	/	/
CCN(CC)C(=O)Cn1cc(C(=O)C(=O)N2CCN(Cc3ccc4c(c3)OCO4)CC2)c2ccccc21	/	.	.	.	/	/	/	/
Oc1ccccc1Nc1nc(NCc2ccccc2)c2ccccc2n1	/	67	.	216	.	.	.	.
CCOC(=O)N/N=C(\C)c1ccc(C)c([N+](=O)[O-])c1	/	.	132	.	.	.	.	.
CC(C)C[C@H]1CN=C(Nc2ccccc2)N1CCCC1CCCCC1	/	24	.	.	/	.	.	.
COc1ccc(CCNC(=O)CN(c2ccccc2OC)S(C)(=O)=O)cc1OC	.	.	.	.	.	/	/	/
COc1cc2c(cc1NC(=S)NC(=O)c1c(OC)cccc1OC)oc1ccccc12	.	.	129	.	.	.	.	.
Cc1ccc(SCc2cc(=O)n(C)[nH]2)cc1	.	.	.	.	.	/	/	/
NC(=O)c1ccccc1OCC(=O)Nc1ccc(Cl)c(Cl)c1	.	.	.	.	/	/	/	/
Cc1nn(C)c(=O)n1N(C)c1ncc(C(F)(F)F)cc1Cl	.	.	139	.	.	.	.	.
O=S(=O)(c1ccc(N2CCOCC2)cc1)N1CCOCC1	/	.	.	.	.	/	/	/
SMILES	Pf gamet viab	MEKK2 mut-MEK5	MEKK3 PB1 HTS	MEKK2 WT-MEK5	Arbovirus anti	MEKK2wt confirm	MEKK2mut-MEK5	MEKK3-MEK5 inh
COc1ccc(NC(=S)N/N=C2\CC(C)(C)Oc3ccc(OC)cc32)cc1	.	.	130.0	.	.	.	.	.
O=C(Nc1ccccc1Cl)Nc1ccnn1C1CCN(C(=O)CCN2CCCO2)CC1	/	.	.	.	/	/	/	/
OC(CNCCc1ccc(Cl)cc1)COc1ccc2ccccc2c1 (centres undefined)	.	/	/	/	.	/	/	/
S=C(Nc1ccc(Br)cc1)N1CCCC1	.	.	131	.	.	.	.	.
C(=C\c1nccc2c1[nH]c1ccccc12)/c1ccccc1	/	.	.	.	/	/	/	/
O=C(NNC(=S)Nc1ccc(Br)cc1)c1ccc(N2CCOCC2)c([N+](=O)[O-])c1	/	.	137	.	.	.	.	.
Cc1ccc2c(c1)C1NC(=S)NC(C)(O2)C1C(=O)Nc1ccc(Cl)cc1 (centres undefined)	.	.	146	.	.	.	.	.
O=C(CSc1n[nH]c(=O)n1-c1cccnc1)Nc1ccccc1	/	.	.	.	/	/	/	/
COc1ccc(Nc2nc(-c3ccccc3)c3ccccc3n2)cc1	.	.	.	.	.	/	/	/
CCC(=O)N1CCc2cc(Br)cc(S(=O)(=O)NCCN3CCCCC3CC)c21 (centres undefined)	/	.	57.0[inhibitor]	.	.	.	.	.
O=C(Nc1ccc(Cl)cn1)c1ccc2[nH]c(=O)c(=O)[nH]c2c1	/	.	.	.	/	/	/	/
O=C(Nc1cccc(F)c1)C1CCCCC1	.	/	/	/	/	/	/	/
CCC(C)(C(=O)NC1CCCCC1)N(C(=O)CC1NC(=O)NC1=O)c1c(C)n(C)n(-c2ccccc2)c1=O (centres undefined)	.	.	.	.	.	/	/	/
CCCCc1nc2cc(C(=O)NC3CCOC(C)(C)C3)ccc2o1 (centres undefined)	/	.	.	.	/	/	/	/
Cc1ccc(NC(=O)c2c([N+](=O)[O-])c(C(C)(C)C)nn2C)c(C)c1	.	.	137	.	.	.	.	.
CC1CCCC(NC(=O)CSc2nnnn2C)C1C (centres undefined)	.	.	0.0[inhibitor]	-8.0[inhibitor]	.	.	.	.
Cc1ccc(S(=O)(=O)N2CCN(C(=O)C3CCCC3)CC2)cc1C	/	.	.	.	/	/	/	/
O=C(Nc1nnc(-c2ccc3c(c2)CCCC3)o1)c1c(F)cccc1F	.	.	68.0[inhibitor]	.	.	.	.	.
O=C1c2ccccc2C2(c3cc(C(F)(F)F)cc(C(F)(F)F)c3)NCCN12 (centres undefined)	/	.	.	.	/	/	/	/
O=C(COC(=O)CCc1c[nH]c2ccccc12)NCc1ccc(Cl)cc1	.	.	2.0[inhibitor]	2.0[inhibitor]	.	.	.	.
CCCCCc1cc(=O)oc2c(C(CCN(CC)CC)c3ccc(OC)cc3)c(OC)cc(OC)c12 (centres undefined)	.	29	.	182	/	.	.	.
CCS(=O)(=O)N1CCN(c2ccc(S(=O)(=O)N3CCOCC3)cc2)CC1	.	.	48[inhibitor]	.	.	.	.	.
COc1ccc(C(CCN2CCCC(C)C2)c2c(OC)cc(OC)c3c2OC(=O)CC3c2cc(OC)c(OC)c(OC)c2)cc1 (centres undefined)	/	.	.	145	/	.	.	.
O=C(C[n+]1cccc2ccccc21)c1ccc(NC(=O)c2ccccc2)cc1	.	/	37[inhibitor]	/	.	.	.	.
CCOc1ccc(N/C=C/C(=O)c2ccc(OC)cc2)cc1	.	.	.	.	/	/	/	/
CN(Cc1ccccc1)C(=O)C1CCC(CNS(=O)(=O)c2cccc3cccnc23)CC1 (centres undefined)	.	.	131	.	/	.	.	.
